Screening results: PubChem, several laboratories
Calb FLC: C. albicans growth inhibition with fluconazole, primary screen, CaCi-2 strain, Alamar Blue fluorescence. C. albicans CaCi-2 (fluconazole-resistant clinical isolate) + fluconazole, 48 h. growth inhibition, % (test concentration not listed). 0.57% of 300,000 active. AID 1979, 2009;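 active means growth inhibition above about 58% in most replicates, limit read from the data, passing the limit was not always enough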;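 further: all wells also contain fluconazole at 8 µg/ml as a sub-toxic cotreatment; 0% = median of DMSO wells and 100% = median of geldanamycin control wells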
CSC inhib: cancer stem cell viability inhibitors, primary screen, luminescence; cancer stem cell-like cells viability; 1.1% of 300,000 active; inhibition, % at 7.5 µM; in the data active means inhibition above about 75%; tested in HMLE shEcad cells
ALR H2O2 inh: inhibitors of human ALR sulfhydryl oxidase, primary screen, biochemical, H2O2 detection, HRP-luminol luminescence, single point. AID 485317, 2010. inhibition, % (concentration not given with the values). purified ALR, DTT oxidation. 3.8% of 290,000 active;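 active means mean replicate inhibition above about 79%, with every replicate also reaching it, limit read from the data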
Target sequence (P55789 whole entry, looked up): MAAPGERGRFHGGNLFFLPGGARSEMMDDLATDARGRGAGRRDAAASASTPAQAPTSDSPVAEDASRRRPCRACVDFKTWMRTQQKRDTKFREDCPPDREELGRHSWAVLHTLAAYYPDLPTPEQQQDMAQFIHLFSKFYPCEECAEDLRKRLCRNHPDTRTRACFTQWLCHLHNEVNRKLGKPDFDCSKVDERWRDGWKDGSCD
PP5 primary: PP5 phosphatase inhibitors, primary screen, biochemical, fluorescence. 0.18% of 320,000 active. purified PP5c, OMFP substrate fluorescence. AID 1987, 2009. inhibition, % at 6.7 µM. Serine/threonine-protein phosphatase 5 (Homo sapiens), P53041;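 active means inhibition above the campaign's mean inhibition across all tested compounds plus 3 SD, cut at about 9.5% in these data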;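 further: 0% = DMSO only and 100% = 100 µM cantharidin control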
PP1 counter: PP1-alpha phosphatase inhibitors, primary screen, counter-screen for PP5 inhibitor project, biochemical, fluorescence, OMFP substrate, single point; Serine/threonine-protein phosphatase PP1-alpha catalytic subunit (Homo sapiens), P62136; purified PP1alpha; inhibition, % at 6.7 µM; 0.9% of 320,000 active; AID 2235, 2010;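 active means inhibition above the mean inhibition of all tested compounds plus 3 SD, computed separately for each screening campaign, cut at about 15% in these data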
Target sequence (P62136 whole entry, looked up): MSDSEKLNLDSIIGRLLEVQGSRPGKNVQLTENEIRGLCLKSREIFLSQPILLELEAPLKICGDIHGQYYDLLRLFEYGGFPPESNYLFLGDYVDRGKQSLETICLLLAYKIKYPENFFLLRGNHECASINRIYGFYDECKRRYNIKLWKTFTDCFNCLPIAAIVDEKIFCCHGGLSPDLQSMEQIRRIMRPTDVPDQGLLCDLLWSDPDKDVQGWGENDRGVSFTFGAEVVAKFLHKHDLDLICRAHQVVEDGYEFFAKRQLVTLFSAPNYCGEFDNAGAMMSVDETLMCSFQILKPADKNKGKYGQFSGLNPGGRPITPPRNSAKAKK
* = called active by the depositor; ? = inconclusive; . = no result shown. An excerpt weighted towards active compounds, which were near 5.4% of everything screened.

SMILES | Calb FLC | CSC inhib | ALR H2O2 inh | PP5 primary | PP1 counter
COc1cccc(-c2nc(CS(=O)(=O)CC(=O)NCc3ccc(Cl)cc3)c(C)o2)c1 | -1 | -9 | -9 | 1 | -2
Cc1nn(-c2ccccn2)c2nc(-c3cccs3)cc(C(=O)NCc3ccco3)c12 | 2 | 11 | 5 | 3 | 17*
COC(=O)Cc1[nH]nc2c1C(c1cc(OC)c(OC)c(OC)c1)C(C#N)=C(N)O2 (stereo not given) | 3 | -8 | . | 1 | -4
Cc1ccnc(NC(c2ccccn2)c2c(C)[nH]c3ccccc23)c1 (stereo not given) | -2 | 3 | 98* | -3 | -3
Cc1ccc(-c2nc3n(n2)Cc2ccccc2-3)cc1 | -10 | 24 | . | 1 | 0
O=C(/C=C/c1ccco1)NCC1OCCc2ccccc21 (stereo not given) | -2 | 111* | 98* | 7 | 2
CC1=NN(c2ccccc2)C(=O)C1C=Nc1ccc(N(C)C)cc1 (stereo not given) | 1 | 86* | . | 4 | -3
OCC(CO)(CO)NCC(O)CN1c2ccccc2Sc2ccccc21 (stereo not given) | 11 | -4 | 99* | 0 | -2
C/C(=N/NC(=O)CN1CCN(S(=O)(=O)c2ccc(Br)cc2)CC1)c1cccnc1 | -3 | -4 | -7 | 2 | -1
COc1cccc(Nc2ccccc2C(=O)O)c1 | ? | -2 | 99* | 1 | -2
NC(=O)c1c(NC(=S)Nc2ccccc2)sc2c1CCCC2 | 33 | . | -20 | 2 | -1
Nc1c(S(=O)(=O)c2cccs2)c2nc3ccccc3nc2n1CCc1ccccc1 | 12 | 8 | 17 | 4 | 4
COc1cc(/C=C/C2=NC(=O)C(C)(C)O2)ccc1O | -17 | 0 | 99* | -1 | -2
Cc1nn(-c2ccccc2)c(C)c1/C=N/O | -3 | -6 | 1 | -1 | -6
Cc1ccn2c(=O)nc(SCC(=O)NC3CCCC3)nc2c1 | -4 | 10 | -8 | 0 | -4
O=S(=O)(NCc1ccc(F)cc1)c1ccc(-c2cnc(C3CC3)o2)cc1 | -2 | 50 | -3 | 2 | 0
Cc1csc(SCC(=O)Nc2sccc2C(N)=O)n1 | 4 | 9 | 95* | 2 | 1
O=C(CCl)N1c2ccccc2CCc2ccccc21 | 84* | -6 | 3 | 1 | -1
Cn1c(=O)oc2cc(S(=O)(=O)N3CCN(c4ccccn4)CC3)ccc21 | 2 | 20 | . | -1 | 1
CCCOc1ccc(N2C(=O)CC(NCc3ccc(S(N)(=O)=O)cc3)C2=O)cc1 (stereo not given) | 6 | -7 | -5 | 2 | -2
Cc1sc2nc(SCCN(C)C)n(-c3ccccc3)c(=O)c2c1-c1ccc(F)cc1 | 3 | 109* | -8 | 3 | 0
Cc1ccc(S(=O)(=O)CCSc2cccc(C(=O)Nc3ccccc3C(=O)O)c2)cc1 | 8 | . | 99* | 1 | 1
C=CCOc1ccc(C2C(C(=O)c3ccc(C)o3)=C(O)C(=O)N2Cc2cccnc2)cc1 (stereo not given) | 5 | 6 | 7 | 2 | 23*
COc1ccc(S(=O)(=O)N(CCc2ccccc2)CC(=O)N2CCOCC2)cc1 | -5 | -16 | 99* | -1 | 2
Nc1ccc(N=Nc2ccc(N)cc2)cc1 | -11 | 23 | 98* | 3 | 4
SMILES | Calb FLC | CSC inhib | ALR H2O2 inh | PP5 primary | PP1 counter
O=C(Cc1cccs1)N1CCN=C1SCc1ccccc1F | -15 | -10 | 99* | 1 | -1
CCC(C)Nc1nc(-c2ccc3c(c2)NC(=O)CO3)cs1 (stereo not given) | 2 | -15 | 98* | 3 | -1
Cc1nc2c(=O)oc3ccccc3c2n1-c1ccccc1 | 92* | -9 | 1 | 2 | 0
O=C(NC1CC1)c1cc(Cl)ccc1[N+](=O)[O-] | 1 | -1 | -13 | 1 | 2
O=C(NCCCN1CCCC1)c1ccc2c(c1)N(Cc1ccccc1)CCS2 | -9 | 29 | 99* | 3 | 2
NC(=S)N/N=C/c1ccc(-c2ccccc2)o1 | 9 | -15 | 98* | 0 | -3
CC1CCN(S(=O)(=O)c2cc(C(=O)NC3(C)CCS(=O)(=O)C3)ccc2Br)CC1 (stereo not given) | . | . | -5 | 2 | 3
CCn1cc(/C=C/c2cc[n+](C)cc2)c2ccccc21 | 94* | 12 | . | 1 | 3
CCN(CC)CCN(C(=O)c1ccc(S(=O)(=O)N(C)C2CCCCC2)cc1)c1nc2ccc(OC)cc2s1 | -6 | 4 | -21 | 5 | 0
CCCc1sc(N)nc1-c1ccc(C)cc1 | 0 | 7 | 78* | 4 | 2
Cc1nn(-c2ccccc2)c(Cl)c1/C=N/Nc1ccc(Cl)c(C(=O)O)c1 | -7 | 1 | 96* | -1 | 0
COc1ccc2[nH]c(C)c(-c3csc(N)n3)c2c1 | 1 | -9 | 99* | 2 | -3
N#Cc1ccccc1S(=O)(=O)N1CCN(C(=O)Cc2coc3cc(O)ccc23)CC1 | . | -5 | 99* | 1 | 2
CC(C)c1ccc(CNc2ccc3c(c2)ncn3C)cc1 | 6 | 0 | 78* | 5 | 2
COc1ccc(NC(=O)CSc2nnc(C3CCCCC3)n2N)c(OC)c1 | -2 | -1 | -13 | 3 | 1
O=c1[nH]c2ccc(NC(=S)Nc3ccccc3)cc2[nH]1 | -1 | -10 | 90* | 0 | -2
CC(=O)c1ccc(NC(=O)CCc2nnc3ccc(N4CCC5(CC4)OCCO5)nn23)cc1 | 3 | -18 | -10 | 2 | -3
S=C(c1ccc(N2CCCC2)cc1)N1CCCCC1 | . | -18 | 99* | 3 | 2
Cc1oc(-c2cccs2)nc1CS(=O)CC(=O)NCCCOC(C)C (stereo not given) | -13 | 11 | 99* | -3 | -1
COc1ccc(NC(=O)CN(C)C(=O)CSCC(=O)Nc2ccc(C)cc2)cc1 | 1 | . | . | 3 | -5
CCn1c(=O)n(CC)c2cc(NS(=O)(=O)c3ccccc3)ccc21 | -4 | -2 | 1 | 0 | -2
CC(C)c1ccc(S(=O)(=O)Nc2ccc(O)c(Sc3ncn[nH]3)c2)cc1 | 3 | . | 99* | . | .
C/C(=N\NC(=O)CN1CCN(S(=O)(=O)c2ccc(C)cc2)CC1)c1ccc(O)cc1 | 4 | -6 | 99* | -2 | -1
CC1CCC(NC(=O)CCS(=O)(=O)c2ccc3c(c2)NC(=O)CO3)CC1 (stereo not given) | -5 | -6 | -6 | -1 | 1
COc1cc(/C=C(\C#N)C(=O)c2c[nH]c3ccccc23)cc(OC)c1O | 25 | -6 | 99* | -1 | -3
COc1cccc(CNC(=O)C2CCN(S(=O)(=O)c3ccc4c(c3)CCC(=O)N4)CC2)c1 | -2 | 4 | 5 | -2 | 0
Cc1nnc(SCc2cnc(-c3ccccc3)o2)[nH]c1=O | 5 | . | 99* | 3 | 0
